# From PubChem BioAssay (NCATS)
# Results filed as inconclusive are left out. The source made the active and inactive calls. Calls follow the shape of the dose curve; as a rule, active = well fitted curve in the direction sought with a large enough effect; inconclusive = small, poorly fitted or top-dose-only effect, or another doubt; inactive = no such curve, though single readings can be large; an effect the other way counts as inactive or inconclusive.
# Tests used:
# [1] = molecular target: Alpha-galactosidase A (Homo sapiens) (UniProt P06280); assay: Counterscreen for Glucocerebrosidase Inhibitors: qHTS Assay for Human alpha-Galactosidase at pH 4.5 (AID 992)
# Chain of Alpha-galactosidase A (Homo sapiens) (P06280 whole entry, looked up): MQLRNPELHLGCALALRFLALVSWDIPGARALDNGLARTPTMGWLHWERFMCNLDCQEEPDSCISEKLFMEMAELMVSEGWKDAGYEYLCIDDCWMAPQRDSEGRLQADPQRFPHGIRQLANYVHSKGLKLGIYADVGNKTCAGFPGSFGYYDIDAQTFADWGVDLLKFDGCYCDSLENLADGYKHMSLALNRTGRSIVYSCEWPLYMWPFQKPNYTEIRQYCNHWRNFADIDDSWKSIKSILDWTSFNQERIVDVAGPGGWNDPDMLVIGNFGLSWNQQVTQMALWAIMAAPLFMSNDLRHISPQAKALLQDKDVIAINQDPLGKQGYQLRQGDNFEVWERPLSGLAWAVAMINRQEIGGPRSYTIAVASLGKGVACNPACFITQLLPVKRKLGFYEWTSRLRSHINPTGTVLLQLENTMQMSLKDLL
# Summary of the method: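 Quantitative HTS: compounds tested from 0.7 nM up to 77 uM against 2 nM enzyme with 80 uM 4-MU alpha-D-galactopyranoside. The 20 min room-temperature reaction is stopped with 1M NaOH/1M glycine, pH 10.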
# [2] = molecular target: alpha-glucosidase (Oryza sativa, rice) (UniProt Q653V4); assay: Counterscreen for Glucocerebrosidase Inhibitors: qHTS Assay for Rice alpha-Glucosidase at pH 5.0 (AID 997)
# Summary of the method: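 Rice alpha-glucosidase (4 nM final) with 400 uM 4-methylumbelliferyl-alpha-D-glucopyranoside in citrate buffer pH 5.0, 20 min at room temperature, stopped at pH 10; fluorescence 365/440 nm, compounds 0.7 nM–77 uM, AC50 from Hill fits.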
# [3] = Cell Viability - LYMP2-008 (AID 980); also: nearly all actives have a fitted effect of over 60% in size
# Summary of the method: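 qHTS, human lymphoblastoid line, 2500 cells/well; 5 hr preincubation, 24 hr compound, 37 C. CellTiter-Glo ATP luminescence. AC50 via Hill equation. Tetraoctylammonium bromide positive control.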
# [4] = Cell Viability - LYMP2-012 (AID 982);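 also: cellular ATP by luciferase luminescence where a drop means cytotoxicity; cells exposed to compound for one day before reading; nearly all actives have a fitted effect of over 55% in size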
# [5] = Cell Viability - LYMP2-014 (AID 983); also: series mostly up to about 92 µM; nearly all actives have a fitted effect of over 50% in size
# Summary of the method: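 Luminescent ATP signal (CellTiter-Glo, 30 min at room temperature) serves as the viability read-out after 24 hr compound exposure at 37 C. Cells were seeded at 2500 per well and settled 5 hr beforehand.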
# [6] = Cell Viability - LYMP2-016 (AID 984);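 also: cells exposed to compound for 24 hours at 37 °C; nearly all actives have a fitted effect of over 55% in size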
# Summary of the method: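 Cytotoxicity was scored by luminescent ATP content (CellTiter-Glo) after 24 h compound exposure at 37 C of a human lymphoblastoid line at 2500 cells/well. Concentration-response data were fitted to the Hill equation for AC50.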
# [7] = Cell Viability - LYMP2-018 (AID 985); also: nearly all actives have a fitted effect of over 50% in size
# Summary of the method: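 Luminescent ATP signal (CellTiter-Glo, read after 30 min at room temperature) reports viable cells after 24 hr compound treatment at 37 C. Concentration-response data were fitted to the standard Hill equation for AC50.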
# [8] = Cell Viability - LYMP2-020 (AID 986); also: series mostly up to about 92 µM; nearly all actives have a fitted effect of over 55% in size
# Summary of the method: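 Luminescent ATP signal (CellTiter-Glo, 30 min at room temperature) is the read-out after 24 h compound treatment of lymphoblastoid cells at 37 C. AC50 values come from Hill-equation fits across concentrations.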
# [9] = Cell Viability - LYMP2-022 (AID 987); also: nearly all actives have a fitted effect of over 55% in size
# Summary of the method: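 qHTS: human lymphoblastoid cells 2500/well; 5 hr 37 C; cpd added; 24 hr 37 C; CellTiter-Glo, 30 min RT; luminescence. AC50 via Hill fit; tetraoctylammonium bromide positive ctrl.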
# [10] = Cell Viability - LYMP2-024 (AID 988); also: nearly all actives have a fitted effect of over 60% in size
# Summary of the method: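 Steps: seed 2500 cells/well, 5 hr 37 C; add compound, 24 hr 37 C; add CellTiter-Glo, 30 min room temperature; read luminescence. AC50 derived by Hill modelling of concentration-dependent ATP loss.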
smiles,measurement,setting,value
CCOC(=O)c1ncn2c1CN(C)C(=O)c1cc(F)ccc1-2,outcome,[1],inactive
same,outcome,[2],inactive
N[C@@H](Cc1c[nH]c2ccc(O)cc12)C(=O)O,outcome,[3],inactive
same,outcome,[4],inactive
same,outcome,[5],inactive
same,outcome,[6],inactive
same,outcome,[7],inactive
same,outcome,[8],inactive
same,outcome,[9],inactive
same,outcome,[10],inactive
same,outcome,[1],inactive
same,outcome,[2],inactive
O=c1[nH]cc(F)c(=O)[nH]1,outcome,[5],inactive
same,outcome,[6],inactive
same,outcome,[8],inactive
same,outcome,[10],inactive
same,outcome,[1],inactive
same,outcome,[2],inactive
COc1cc2c(c(OC)c1OC)-c1ccc(OC)c(=O)cc1[C@@H](NC(C)=O)CC2,outcome,[1],inactive
same,outcome,[2],inactive
Nc1nnc(-c2cccc(Cl)c2Cl)c(N)n1,outcome,[1],inactive
same,outcome,[2],inactive
CC(C)Cc1ccc(C(C)C(=O)O)cc1 (configuration not stated),outcome,[1],inactive
same,outcome,[2],inactive
CN1CCC(=C2c3ccccc3CC(=O)c3sccc32)CC1,outcome,[1],inactive
same,outcome,[2],inactive
OCCN(CCO)c1nc(N2CCCCC2)c2nc(N(CCO)CCO)nc(N3CCCCC3)c2n1,outcome,[2],inactive
CN(C)CCC=C1c2ccccc2C=Cc2ccccc21,outcome,[1],inactive
same,outcome,[2],inactive
O=C(C1CCCCC1)N1CC(=O)N2CCc3ccccc3C2C1 (configuration not stated),outcome,[1],inactive
same,outcome,[2],inactive
OCCN1CCN(CCCN2c3ccccc3Sc3ccc(C(F)(F)F)cc32)CC1,outcome,[1],inactive
same,outcome,[2],inactive
O=C1c2c(O)ccc(O)c2C(=O)c2c(NCCNCCO)ccc(NCCNCCO)c21,outcome,[1],inactive
same,outcome,[2],inactive
Cc1ccc(C(=O)Nc2ccc(S(=O)(=O)O)c3cc(S(=O)(=O)O)cc(S(=O)(=O)O)c23)cc1NC(=O)c1cccc(NC(=O)Nc2cccc(C(=O)Nc3cc(C(=O)Nc4ccc(S(=O)(=O)O)c5cc(S(=O)(=O)O)cc(S(=O)(=O)O)c45)ccc3C)c2)c1,outcome,[1],inactive
same,outcome,[2],inactive
